Screens: PubChem, National Center for Advancing Translational Sciences (NCATS)
HP1b chromo inh: inhibitors of HP1-beta chromodomain binding to methylated histone tails | 390,000 tested, 0.56% active | P83916 | AID 540317 | Potency, µM (top dose mostly 114 µM), inactives show top-dose activity change, negative = inhibition, hits mostly inhibitors | AlphaScreen HP1-beta / biotin-H3K9me3 peptide binding; note: nearly all actives have a fitted effect of over 70% in size
Target sequence (P83916 whole entry, looked up): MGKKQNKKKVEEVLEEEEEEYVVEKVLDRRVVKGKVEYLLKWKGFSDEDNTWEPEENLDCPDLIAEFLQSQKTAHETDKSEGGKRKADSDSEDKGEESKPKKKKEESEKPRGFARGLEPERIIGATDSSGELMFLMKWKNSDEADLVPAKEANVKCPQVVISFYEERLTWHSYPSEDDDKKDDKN
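HP1-beta protein (50 nM final) preincubated 30 min at room temperature with biotinylated H3(1-18)K9me3 peptide (50 nM) in PBS pH 7.4, 0.01% Tween-20, then compound added for 30 min. AlphaScreen streptavidin donor/nickel chelate acceptor beads (10 ug/mL final), 30 min dark, luminescence read.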
Sfp PPTase inh: inhibitors of Bacillus subtilis Sfp phosphopantetheinyl transferase; Q9F4F7; Biochemical Sfp PPTase activity, qHTS; Potency, µM, for the others: largest response in the series, negative = inhibition, most hits filed as inhibitors; 310,000 tested, 3.5% active;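 note: the enzyme is Sfp with the accession as filed and its product quenches rhodamine fluorescence; 0% = enzyme reaction without inhibitor and -100% = no enzyme wells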
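Fluorescence-quenching assay: 15 nM Sfp-PPTase preincubated 15 min at room temperature with compound, then 5 uM rhodamine-CoA and 12.5 uM BHQ-2-labelled YbbR peptide added. Fluorescence (ex 525/em 598 nm) read at start and after 30 min; difference gives rate.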
JMJD2A Tudor inh: inhibitors of human JMJD2A Tudor domain; AlphaScreen JMJD2A-Tudor / H3K4me3 peptide binding; Potency, µM (highest dose often 114 µM), inactives show at the highest dose activity change, negative = inhibition, hits mostly inhibitors; 390,000 tested, 4.4% active; note: % is set by controls: 0 for no effect and ±100 for the full control effect; nearly all actives have a fitted effect of over 50% in size
BAZ2B block: BAZ2B (human) inhibition | 360,000 tested, 4.4% active | Potency, µM (series often up to 114 µM), without a hit: top-dose activity change, negative = inhibition, hits mostly inhibitors | AID 504333 | AlphaScreen BAZ2B-H3K14Ac peptide displacement; note: % is set by controls: 0 for no effect and ±100 for the full control effect; nearly all actives have a fitted effect of over 60% in size
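Inhibition is scored as reduced AlphaScreen emission. The BAZ2B/b-H3(5-23)K14Ac complex (50 nM each) in PBS pH 7.4, 0.01% Tween-20 meets compound (up to 110 uM) for 30 min at RT before bead addition.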
G9a block: inhibitors of human histone lysine methyltransferase G9a; G9a H3K9 monomethylation, AlphaScreen, 2 h; Potency, µM (highest dose often 102 µM), inactives show at the top dose activity, negative = inhibition, actives largely listed as inhibitors; 350,000 tested, 8.8% active; AID 504332; note: % is set by controls: 0 for no effect and ±100 for the full control effect; nearly all actives have a fitted effect of over 75% in size
Target sequence (Q96KQ7 913-1193 limits assumed): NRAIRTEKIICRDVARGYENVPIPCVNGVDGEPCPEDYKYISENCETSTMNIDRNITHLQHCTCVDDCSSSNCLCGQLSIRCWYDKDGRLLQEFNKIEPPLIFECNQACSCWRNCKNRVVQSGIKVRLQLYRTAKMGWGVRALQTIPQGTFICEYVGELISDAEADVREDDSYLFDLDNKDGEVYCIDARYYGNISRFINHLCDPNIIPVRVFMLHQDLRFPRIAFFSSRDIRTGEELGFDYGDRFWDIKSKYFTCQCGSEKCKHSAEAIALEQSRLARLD
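Using a bead-based AlphaScreen, monomethylated H3K9 product from 2 h room-temperature reactions (G9a 20 nM, peptide 500 nM, SAM 20 uM) was detected with 0.5 ug/mL rabbit anti-H3K9me1 antibody.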
Numbers without * were called inactive; u = inconclusive; x = no result shown; ! = repeats disagree; [ ] = dose if it differs, or a comment. Hits are enriched below; roughly 12% of the tested compounds scored in any of these assays. Calls come from the whole dose curve; as a rule, active = well fitted curve in the direction sought with a large enough effect; inconclusive = small, poorly fitted or top-dose-only effect, or another doubt; inactive = no such curve, though single readings can be large; an effect the other way counts as inactive or inconclusive. Potency is the fitted concentration of half-maximal effect.

SMILES	HP1b chromo inh	Sfp PPTase inh	JMJD2A Tudor inh	BAZ2B block	G9a block
Cc1ccc(NC2CCCN(C(=O)CCN3CCCCO3)C2)cc1C (configuration not stated)	15.4%	9.1%	-6.6%	-28.9%	31.6µM*
Cc1[nH]c2ccccc2c1/C=C/c1cc[n+](C)cc1	13.2%	-12.1%	-11.6%	56.2µM*	14.3%[12.7 µM]
Cc1ccccc1-c1n[nH]c(=S)n1Cc1ccccc1	16.8%	-2.1%	u	-16.4%	x
CC(C)C[C@@H](CC(=O)N[C@H](CC(=O)N[C@@H]1CCNC[C@H]1C(=O)N[C@H](CC(=O)N[C@@H](CCC(=O)O)CC(=O)O)CC(C)C)C(C)C)NC(=O)[C@@H]1CCCC[C@H]1N	x	2.4%	x	x	x
N[C@H](C(=O)O)C(O)C(O)C(O)CO (some centres not stated)	x	5.2%	x	x	x
Cn1nc(-c2ccc(Cl)cc2)c2cc(C(=O)NCCCN3CCOCC3)sc21	9.6%	3.3%	-19.3%	-15.8%	-45.0%
Cc1ccc(S(=O)(=O)Nc2ccc(C(=O)NCCCn3ccnc3)cc2)cc1[N+](=O)[O-]	46.5%	x	-7.1%	-31.3%	2.2%[59 µM]
COc1cc2c(cc1OC)C1C(=O)c3c(O)cc4c(c3OC1CO2)C=CC(C)(C)O4 (configuration not stated)	x	-41.9%	x	x	-39.2%[2.33 µM]
COc1ccc2cc(C(c3nnnn3Cc3ccc(F)cc3)N3CCCCCC3)c(=O)[nH]c2c1 (configuration not stated)	29.3%	17.8µM*	-25.6%	42.2%	u
CNC(=O)/C=C1\NC(C)(C)Cc2c1ccc1ccccc21	26.7%	-2.6%	-31.1%	-7.0%	17.7%[12.7 µM]
Nc1c(-c2nc(-c3cccs3)no2)nnn1-c1cccc(Cl)c1	51.3%	x	0.0%	8.7%	5.7%[59 µM]
CCCCCCCCCCCCCCCC[n+]1cccc2ccccc21	-12.9%	25.1µM*	u	50.1µM*	6.31µM*
CCN(CCCNC(=O)C1CCC(=O)N1Cc1ccccc1Cl)c1cccc(C)c1 (configuration not stated)	1.3%	0.1%	-29.9%	u	44.7µM*
O=C(CN1CCCC1)Nc1ccc(Br)cc1	u	50.1µM*	12.6µM*	50.1µM*	4.47µM*
Fc1ccc(C2NCCn3cccc32)cc1 (configuration not stated)	17.3%	2.0%	-33.7%	u	u
CCOC(=O)CC1=C(C(=O)OCC)C(c2ccc(C)o2)C(C#N)=C(N)O1 (configuration not stated)	31.9%	-8.5%	-32.2%[11.4 µM]	-30.9%	25.1µM*
CO[C@H]1COC(=O)C/C=C\[C@H](C)[C@H](OC)COC(=O)[C@@H](C)NC(=O)C/C=C\[C@@H]1C	x	13.0%	x	x	x
Cc1ccc(C(=O)NC(=S)NNC(=O)CC#N)cc1	11.4%	17.7%	u	-25.8%	8.91µM*
O=C(O)c1[nH]c2ccccc2c1NS(=O)(=O)Cc1ccccc1	6.1%	26.5%	u	-38.0%	u
CCN(CC)c1ccc(NC(=O)CN2CCN(S(=O)(=O)c3ccc(C(C)C)cc3)CC2)cc1	u	x	14.1µM*	7.94µM*	u
c1ccc(-c2noc(-c3cccnc3NCc3ccco3)n2)cc1	48.7%	x	-8.6%	-21.1%	17.8µM*
COc1ccc(-c2n[nH]c3c2C(c2ccccn2)N(C)C3=O)cc1 (configuration not stated)	19.5%	x	-15.4%	-6.0%	-23.4%[59 µM]
COc1ccc(C)cc1NC(=O)C(=O)NCCc1sc(-c2ccc(Cl)cc2)nc1C	18.5%[57 µM]	x	-17.6%	-6.1%	7.5%[59 µM]
CC(=O)c1c(COC(=O)c2ccncc2)nc2ccccc2[n+]1[O-]	9.6%	11.3%	-1.6%	39.8µM*	1µM*
CCC1(CC)C(=O)Nc2ccccc21	12.5%	x	-7.5%	x	x
SMILES	HP1b chromo inh	Sfp PPTase inh	JMJD2A Tudor inh	BAZ2B block	G9a block
Cc1ccc(C(=O)N2CCN(c3cccc(Cl)c3)CC2)cc1C	17.5%	u	-20.8%	4.4%	2.2%[12.7 µM]
O=C(O)c1cc(NN=Nc2cccc([N+](=O)[O-])c2)cc([N+](=O)[O-])c1	8.1%	11.5%	-25.1%	u	u
CCc1ccc2oc(-c3cccc(NC(=O)c4ccc(-c5cccc([N+](=O)[O-])c5)o4)c3)nc2c1	17.9%	x	-22.0%	u	u
CCN(CC)C(=O)Cn1cc(SCC(=O)Nc2cc(C)on2)c2ccccc21	14.2%	19.2%	89.1µM*	-11.8%	-6.7%
Cc1ccc(NC(=O)CN2CCN(c3ccccn3)CC2)c(Cl)c1	26.8%	79.4µM*	-18.5%	-4.8%	-47.1%[59 µM]
C1CNCCOCCNCCN1	49.6%	-8.8%	-24.5%	44.7µM*	-4.8%
CCc1ccc(NC(=O)CSc2nc3ccccc3c(=O)n2CCCC(=O)NCCCN2CCOCC2)cc1	5.8%	-18.2%	-25.3%	-29.4%	u
CC(=O)N1CCc2cc(Br)cc(S(=O)(=O)CCC(=O)NCc3ccc(F)cc3)c21	22.9%	x	0.7%	3.8%	9.5%[59 µM]
O=C(CC1(O)C(=O)Nc2ccccc21)c1cccc(-n2cccc2)c1 (configuration not stated)	0.2%	4.4%	u	50.1µM*	u
O=C(c1cc(-c2ccc(Br)cc2)on1)N1CCOCC1	13.2%	12.5%	-11.3%	4.6%	-7.5%[59 µM]
COc1ccc(C(=O)c2oc3ccccc3c2NC(=O)c2nc(SC)ncc2Cl)cc1Cl	-0.3%	x	-21.2%	-1.1%	9.7%[59 µM]
S=c1[nH]nc(Nc2cccc(Cl)c2)s1	28.1%	39.8µM*	-15.0%	-31.3%	1.41µM*
Cc1csc(SCC(=O)N(C)C2CCS(=O)(=O)C2)n1 (configuration not stated)	42.1%	x	7.2%	-1.9%	-36.5%
COc1cccc(Nc2ncc3nc(-c4ccccc4)c(=O)n(C)c3n2)c1	x	5.5%	x	x	-4.4%[0.501 µM]
CN(C)c1ncnc2c1NC1=C(S2)C(=NCCCC(=O)O)CC(C)(C)C1	29.8%	22.4µM*	-18.2%	u	u
COc1ccc(S(=O)(=O)NCC(c2ccco2)S(=O)(=O)c2cccs2)cc1F (configuration not stated)	9.3%	x	-22.4%	-15.4%	-0.5%[59 µM]
CCN(CC)c1ccc(NC(=O)CN2CCN(CC(=O)Nc3ccc(OC)cc3)CC2)cc1	12.0%	0.7%	-21.1%	-25.5%	11.2µM*
Cc1c(Cl)cccc1NC(=O)C1C2C=CC(C2)C1C(=O)O (configuration not stated)	19.2%	-25.3%	-6.2%	3.7%	12.2%
COc1ccc(CNC(=O)C2=C(C)C(=O)OC23CCN(C(C)=O)CC3)cc1	28.2%	x	5.9%	-1.7%	8.2%[59 µM]
Cc1cc2oc(=O)c3c(c2cc1OCc1nn[nH]n1)CCCC3	23.9%	21.5%	-14.2%	u	70.8µM*
COc1cccc(NS(=O)(=O)c2ccc3c(c2)C2C=CCC2C(c2ccc(C(=O)O)cc2)N3)c1 (configuration not stated)	u	31.6µM*	44.7µM*	44.7µM*	7.94µM*
